Consider eight compounds from the supplement of paper PMC9262897, “Low-cost anti-mycobacterial drug discovery using engineered E. coli” (Nature Communications, 2022).

The test system of this experiment is E. coli TESEC Mtb Alr. Kind of experiment: growth (OD600 after 10 h); higher = more growth (less inhibition). The settings on record: compound 0.1 mM. The method, then:
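TESEC Mtb Alr E. coli, or the Alr+ wild-type control, in 384-well plates with Prestwick library compounds at 0.1 mM and 1% DMSO, across arabinose induction levels of 1E3 to 1E7 nM. Growth is read as OD600 after 10 h at 37 °C in triplicate biological replicates.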

The mark [1] stands for this setting: arabinose 1000 nM, raw OD600 reference: median of DMSO wells 0.294, cell-free background 0.041.
The mark [2] stands for this setting: arabinose 10000 nM, raw OD600 reference: median of DMSO wells 0.264, cell-free background 0.041.
The mark [3] stands for this setting: arabinose 100000 nM, raw OD600 reference: median of DMSO wells 0.201, cell-free background 0.041.
[4] abbreviates: arabinose 1000000 nM, raw OD600 reference: median of DMSO wells 0.193, cell-free background 0.041.
Setting [5] is: arabinose 10000000 nM, raw OD600 reference: median of DMSO wells 0.146, cell-free background 0.041.

SMILES strings stand for the structures. Where a name gives a salt, the structure may show the parent alone. ± gives the standard deviation of the averaged measurements.

`C[C@]12C=CC(=O)C=C1CC[C@@H]1[C@@H]2C(=O)C[C@@]2(C)[C@H]1CC[C@]2(O)C(=O)CO` [Prednisone] had a growth under setting [1] of 0.298 ± 0.017; a growth under setting [2] of 0.256 ± 0.0052; a growth under setting [3] of 0.203 ± 0.012; a growth under setting [4] of 0.173 ± 0.0063; a growth under setting [5] of 0.162 ± 0.0056.

With `COCCOC(=O)C1=C(C)NC(C)=C(C(=O)OC(C)C)C1c1cccc([N+](=O)[O-])c1` (stereo not given) [Nimodipine], the growth under setting [1] came out at 0.176 ± 0.062; the growth under setting [2] came to 0.0601 ± 0.0043; the growth under setting [3] stood at 0.154 ± 0.0027; the growth under setting [4] stood at 0.0632 ± 0.0037; the growth under setting [5] is 0.08053 ± 0.00035.

For `CCN1CCN(C(=O)N[C@@H](C(=O)N[C@@H]2C(=O)N3[C@@H]2SC(C)(C)[C@@H]3C(=O)O)c2ccccc2)C(=O)C1=O` [Piperacillin sodium salt], the growth is, setting by setting: under setting [1], 0.295 ± 0.014; under setting [2], 0.268 ± 0.0055; under setting [3], 0.204 ± 0.0097; under setting [4], 0.201 ± 0.0086; under setting [5], 0.133 ± 0.0047.

`CC(C)(C)C(=O)OCOC(=O)[C@@H]1N2C(=O)[C@@H](NC(=O)[C@H](N)c3ccccc3)[C@H]2SC1(C)C` [Pivampicillin] gave a growth under setting [1] of 0.351 ± 0.0076; a growth under setting [2] of 0.285 ± 0.011; a growth under setting [3] of 0.298 ± 0.011; a growth under setting [4] of 0.207 ± 0.02; a growth under setting [5] of 0.203 ± 0.0048.

For `Cc1ccc(-c2ncc(Cl)cc2-c2ccc(S(C)(=O)=O)cc2)cn1` [Etoricoxib], the growth under setting [1] turned out to be 0.241 ± 0.006; the growth under setting [2] worked out at 0.213 ± 0.0045; the growth under setting [3] came out at 0.184 ± 0.014; the growth under setting [4] amounted to 0.15 ± 0.0079; the growth under setting [5] worked out at 0.161 ± 0.0033.

As to `COc1cc(N)c(Cl)cc1C(=O)NC1CCN(CCCOc2ccc(F)cc2)CC1OC` (stereo not given) [Cisapride], the growth runs as follows: under setting [1], 0.2892 ± 0.0012; under setting [2], 0.2613 ± 0.0016; under setting [3], 0.201 ± 0.03; under setting [4], 0.155 ± 0.0047; under setting [5], 0.148 ± 0.0037.

In the case of `CC(C)[N+](C)(CCOC(=O)C1c2ccccc2Oc2ccccc21)C(C)C` [Propantheline bromide], the growth by setting is: under setting [1], 0.231 ± 0.025; under setting [2], 0.269 ± 0.0034; under setting [3], 0.155 ± 0.0034; under setting [4], 0.153 ± 0.0025; under setting [5], 0.132 ± 0.0019.

The compound `CSc1nc2cc(Cl)c(Oc3cccc(Cl)c3Cl)cc2[nH]1` [Triclabendazole] gave a growth under setting [1] of 0.0531 ± 0.0014; a growth under setting [2] of 0.0802 ± 0.002; a growth under setting [3] of 0.0447 ± 0.0021; a growth under setting [4] of 0.0733 ± 0.012; a growth under setting [5] of 0.04873 ± 5.8e-05.
